This passage reports growth results from PubChem BioAssay (NCI).

Compounds without any hit were thinned out: in the full panel of roughly 83,000, 20% have a hit.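 Note: values are percent growth. 100 is the growth of untreated cells, values between 100 and 0 indicate rising inhibition; between -100 and 0 indicates cell death.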 Values without a mark were called inactive. Active and inactive are the calls of the source. Rule for the calls: active = growth percent below 10; inactive = the rest.

Experiment in all cases: NCI-60 one-dose screen, 48 h (100 = growth as untreated, 0 = no growth, -100 = all killed)
In one experiment the test system is SK-MEL-2 melanoma. The conditions noted are these: 10 µM unless noted.
The next experiment relates to EKVX NSCLC. Particulars: 10 µM unless noted.
For a further experiment, the system named is SN12C renal. Particulars: 10 µM unless noted.
In a further experiment the test system is UO-31 renal. Particulars: 10 µM unless noted.
The subject of another experiment is TK-10 renal. Particulars: 10 µM unless noted.
The subject of a further experiment is ACHN renal. Particulars: 10 µM unless noted.
A further experiment has as its system CAKI-1 renal. Particulars: 10 µM unless noted.
The subject of another experiment is A498 renal. Particulars: 10 µM unless noted.
The subject of a further experiment is CCRF-CEM leukemia. The conditions noted are these: 10 µM unless noted.
For the next experiment, the system named is MOLT-4 leukemia. The conditions noted are these: 10 µM unless noted.
Another experiment relates to SR leukemia. Particulars: 10 µM unless noted.
Another experiment relates to RPMI-8226 leukemia. The conditions noted are these: 10 µM unless noted.
The next experiment relates to OVCAR-8 ovarian. Particulars: 10 µM unless noted.
The test system of another experiment is OVCAR-5 ovarian. Particulars: 10 µM unless noted.
The next experiment relates to OVCAR-4 ovarian. Particulars: 10 µM unless noted.
The test system of the next experiment is SK-OV-3 ovarian. The conditions noted are these: 10 µM unless noted.
A further experiment relates to IGROV1 ovarian. The conditions noted are these: 10 µM unless noted.
The test system of a further experiment is OVCAR-3 ovarian. The conditions noted are these: 10 µM unless noted.
The next experiment deals with HS 578T breast. The conditions noted are these: 10 µM.
For another experiment, the system named is NCI/ADR-RES ovarian. Particulars: 10 µM unless noted.

In the case of `CN(C)c1ccc(/C=N/Nc2nnc3n2N=C(c2ccc(Cl)cc2)CS3)cc1`, the growth in the experiment on SK-MEL-2 melanoma was 97.5%; in the experiment on EKVX NSCLC, 89%; with SN12C renal, 95%; with UO-31 renal, 74.9%; in the experiment with TK-10 renal, 92.9%; in the experiment with ACHN renal, 99.5%. Further, the growth with CAKI-1 renal is 96.8%; in the experiment with A498 renal it was 85.6%; with CCRF-CEM leukemia, 86.8%; in the experiment on MOLT-4 leukemia, 66.6%; with SR leukemia it was 94.1%; in the experiment on RPMI-8226 leukemia, 82.5%. In addition, the growth is 96.5% with OVCAR-8 ovarian; 108% with OVCAR-5 ovarian; 98.8% in the experiment with OVCAR-4 ovarian; 108% in the experiment with SK-OV-3 ovarian; 84.4% in the experiment on IGROV1 ovarian; 102% in the experiment with OVCAR-3 ovarian. Moreover, the growth with HS 578T breast is 92%; with NCI/ADR-RES ovarian, 94%.

For the compound `Brc1cccc(-n2ncc3c(Nc4ccc(-c5nnc(-c6ccccc6)o5)cc4)ncnc32)c1`, the growth in the experiment on SK-MEL-2 melanoma was 115%; in the experiment on EKVX NSCLC, 102%; in the experiment on SN12C renal, 97.8%; in the experiment on UO-31 renal it was 75.9%; in the experiment on TK-10 renal, 120%; in the experiment on ACHN renal it was 96.7%. The growth was 90.4% with CAKI-1 renal; 109% in the experiment with A498 renal; 118% in the experiment with CCRF-CEM leukemia; 108% in the experiment with MOLT-4 leukemia; 119% in the experiment with SR leukemia; 117% with RPMI-8226 leukemia. Further, the growth with OVCAR-8 ovarian was 97.8%; in the experiment on OVCAR-5 ovarian, 104%; in the experiment with OVCAR-4 ovarian it was 107%; in the experiment on SK-OV-3 ovarian it was 110%; with IGROV1 ovarian, 112%; in the experiment with OVCAR-3 ovarian, 99.6%. Besides, the results for the growth in the experiment on HS 578T breast and in the experiment on NCI/ADR-RES ovarian were 110% and 98.6%, respectively.

As to `COc1ccc(/C(=C\c2ccc3c(c2)OCO3)C(=O)Nc2nc3ccccc3s2)cc1`, the growth in the experiment with SK-MEL-2 melanoma was 95.2%; with EKVX NSCLC it was 102%; in the experiment with SN12C renal, 98.3%; with UO-31 renal it was 91.9%; with TK-10 renal it was 104%; in the experiment on ACHN renal it was 96.6%. The growth was 91.4% with CAKI-1 renal; 99.9% in the experiment with A498 renal; 95.4% with CCRF-CEM leukemia; 70.9% in the experiment with MOLT-4 leukemia; 81.7% with SR leukemia; 94.5% in the experiment with RPMI-8226 leukemia. The growth with OVCAR-8 ovarian was 102%; with OVCAR-5 ovarian, 93.6%; in the experiment with OVCAR-4 ovarian it was 101%; with SK-OV-3 ovarian, 97.8%; in the experiment with IGROV1 ovarian, 103%; with OVCAR-3 ovarian, 98.5%. Moreover, the results for the growth in the experiment on HS 578T breast and with NCI/ADR-RES ovarian were 110% and 100%, respectively.

As for `CC(=O)O[C@H]1[C@H](CC#CC#CC[C@@H]2C[C@]3(C)[C@H]4CC=C5[C@H]6[C@@H](C)[C@H](C)CC[C@]6(C(=O)NCCCCCCCCN)CC[C@@]5(C)[C@]4(C)CC[C@H]3C(C)(C)[C@H]2OC(C)=O)C[C@]2(C)[C@H]3CC=C4[C@H]5[C@@H](C)[C@H](C)CC[C@]5(C(=O)NCCCCCCCCN)CC[C@@]4(C)[C@]3(C)CC[C@H]2C1(C)C`, the growth in the experiment with SK-MEL-2 melanoma was 125%; with EKVX NSCLC, 110%; in the experiment with SN12C renal, 97.8%; in the experiment on UO-31 renal, 73.7%; in the experiment with TK-10 renal it was 145%; in the experiment with ACHN renal, 119%. The growth is 101% in the experiment on CAKI-1 renal; 118% in the experiment on A498 renal; 105% with CCRF-CEM leukemia; 103% in the experiment on MOLT-4 leukemia; 123% in the experiment on SR leukemia; 95.6% in the experiment on RPMI-8226 leukemia. The growth in the experiment on OVCAR-8 ovarian was 108%; in the experiment on OVCAR-5 ovarian, 108%; in the experiment on OVCAR-4 ovarian it was 114%; with SK-OV-3 ovarian it was 108%; in the experiment on IGROV1 ovarian it was 99.1%; in the experiment with OVCAR-3 ovarian, 100%. Besides, the growth in the experiment on HS 578T breast is 110%; with NCI/ADR-RES ovarian, 98.1%.

As to `C#CC[C@@H]1C[C@]2(C)[C@H]3CC[C@@H]4[C@H]5C(C(=C)C)CC[C@]5(C(=O)NCCN(CCN)CCN)CC[C@@]4(C)[C@]3(C)CC[C@H]2C(C)(C)[C@H]1OC(C)=O` (some centres undefined), the growth with SK-MEL-2 melanoma is 112%; in the experiment on EKVX NSCLC, 31%; with SN12C renal, 87.8%; in the experiment on UO-31 renal, 74.7%; in the experiment with TK-10 renal, 95%; in the experiment on ACHN renal, 91.3%. In addition, the growth was 56.3% in the experiment on CAKI-1 renal; 128% in the experiment on A498 renal; 22.5% with CCRF-CEM leukemia; 31.1% in the experiment on MOLT-4 leukemia; -0.547% (active) with SR leukemia; 58.3% in the experiment with RPMI-8226 leukemia. The growth is 72.1% with OVCAR-8 ovarian; 63.3% with OVCAR-5 ovarian; 21.7% in the experiment with OVCAR-4 ovarian; 105% in the experiment with SK-OV-3 ovarian; 98% in the experiment on IGROV1 ovarian; 48.7% in the experiment with OVCAR-3 ovarian. Moreover, the growth in the experiment with HS 578T breast was 115%; in the experiment on NCI/ADR-RES ovarian, 95.4%.

Regarding `CCCNC(=S)N/N=C(\C)c1ccccn1`, the growth is 69.8% in the experiment with SK-MEL-2 melanoma; 12.1% in the experiment with EKVX NSCLC; 31.6% in the experiment with SN12C renal; -0.774% (active) in the experiment on UO-31 renal; 47.4% in the experiment with TK-10 renal; 10.8% with ACHN renal. For the same compound, the growth in the experiment with CAKI-1 renal is 6.68% (active); in the experiment on A498 renal, 30.8%; with CCRF-CEM leukemia, 15.9%; in the experiment on MOLT-4 leukemia, 6.93% (active); in the experiment on SR leukemia, 10%; in the experiment on RPMI-8226 leukemia, 20%. For the same compound, the growth in the experiment on OVCAR-8 ovarian was 25.2%; in the experiment on OVCAR-5 ovarian it was 49.3%; in the experiment with OVCAR-4 ovarian, 14.8%; in the experiment on SK-OV-3 ovarian, 29.3%; with IGROV1 ovarian, 9.27% (active); in the experiment with OVCAR-3 ovarian it was 41.4%. The growth in the experiment with NCI/ADR-RES ovarian is 11.5%.

With `CCCCCCCCCCCCCCCCOc1ccc(S(=O)(=O)N(C)C)cc1[N+](=O)[O-]`, the growth in the experiment with SK-MEL-2 melanoma is 97.1%; in the experiment on EKVX NSCLC, 98.8%; in the experiment with SN12C renal it was 93.1%; with UO-31 renal it was 98.5%; with TK-10 renal, 86%; with ACHN renal it was 93.5%. Moreover, the growth was 99.1% in the experiment on CAKI-1 renal; 118% in the experiment on A498 renal; 114% in the experiment with CCRF-CEM leukemia; 103% in the experiment with MOLT-4 leukemia; 81.6% in the experiment on SR leukemia; 107% with RPMI-8226 leukemia. Moreover, the growth is 102% in the experiment on OVCAR-8 ovarian; 101% in the experiment with OVCAR-5 ovarian; 101% in the experiment on OVCAR-4 ovarian; 79.2% in the experiment on SK-OV-3 ovarian; 98.5% with IGROV1 ovarian; 117% in the experiment with OVCAR-3 ovarian. Moreover, the results for the growth with HS 578T breast and in the experiment with NCI/ADR-RES ovarian were 80.4% and 115%, respectively.

Consider `CC(=O)O[C@H]1[C@H](CC#CC#CC[C@@H]2C[C@]3(C)[C@H]4CC=C5[C@H]6[C@@H](C)[C@H](C)CC[C@]6(C(=O)NCCN(CCN)CCN)CC[C@@]5(C)[C@]4(C)CC[C@H]3C(C)(C)[C@H]2OC(C)=O)C[C@]2(C)[C@H]3CC=C4[C@H]5[C@@H](C)[C@H](C)CC[C@]5(C(=O)NCCN(CCN)CCN)CC[C@@]4(C)[C@]3(C)CC[C@H]2C1(C)C`, for which the growth was 67% in the experiment with SK-MEL-2 melanoma; -6.42% (active) in the experiment with EKVX NSCLC; 51.9% with SN12C renal; 33.7% in the experiment on UO-31 renal; 110% in the experiment with TK-10 renal; 75.9% with ACHN renal. Further, the growth in the experiment with CAKI-1 renal was 35%; in the experiment on A498 renal, 122%; in the experiment on CCRF-CEM leukemia, 19.8%; in the experiment on MOLT-4 leukemia, 26.8%; in the experiment on SR leukemia it was 53.9%; in the experiment on RPMI-8226 leukemia, 26.6%. In addition, the growth in the experiment on OVCAR-8 ovarian is 3.13% (active); with OVCAR-5 ovarian, 54.6%; with OVCAR-4 ovarian it was 97.4%; with SK-OV-3 ovarian, 89.2%; in the experiment with IGROV1 ovarian, 62.3%; in the experiment with OVCAR-3 ovarian, 89%. The growth with HS 578T breast is 70.6%; in the experiment with NCI/ADR-RES ovarian it was 49.2%.
